# Activity calls are given as the source filed them. Rule as the data show it, unless noted: active = inhibition above about 80%; inactive = the rest.
# What was measured:
# [1] = LFS_MB_P medulloblastoma growth inhibition, cell-based, chromothripsis tumors, cisplatin or BGB combos (AID 1671449); settings: LFS_MB_P medulloblastoma cells;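 also: cells exposed for 96 hours; 0% = vehicle DMSO and 100% = killing by high DMSO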
# [2] = HDN33 neuroblastoma growth inhibition, cell-based, chromothripsis tumors, cisplatin or BGB combos (AID 1671450); settings: HDN33 neuroblastoma cells, stronger effect = higher value;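 also: cells exposed to compound for four days; 0% = vehicle DMSO and 100% = cell killing by high DMSO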
# [3] = ICB984 medulloblastoma cell growth inhibition, synergistic combos for chromothripsis tumors, cisplatin or BGB combos (AID 1671451; call rule not given here;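 also: cells exposed for 96 hours before readout; 0% = vehicle DMSO and 100% = killing by high DMSO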); settings: ICB984 medulloblastoma cells, drug combinations, stronger effect = higher value
# [4] = LFS_MB_1R medulloblastoma cell growth inhibition, synergistic combos for chromothripsis tumors, cisplatin or BGB combos (AID 1671452); settings: LFS_MB_1R medulloblastoma cells, stronger effect = higher value;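 also: cells exposed for 96 hours before readout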
# [5] = HTB85 osteosarcoma cell growth inhibition, synergistic combos for chromothripsis tumors, BGB or cisplatin IC20 combos (AID 1671453); settings: HTB85 osteosarcoma cells, drug combinations, stronger effect = higher value;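 also: cells exposed for 96 hours before readout; 0% = vehicle DMSO and 100% = high DMSO killing control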
# [6] = CRL2098 osteosarcoma cell growth inhibition, synergistic combos for chromothripsis tumors, BGB or cisplatin IC20 combos (AID 1671454); settings: CRL2098 osteosarcoma cells, drug combinations, stronger effect = higher value;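 also: cells exposed for 96 h before readout; 0% = vehicle DMSO and 100% = killing by high DMSO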
# [7] = HD-MB03 medulloblastoma cell growth inhibition, synergistic combos for chromothripsis tumors, BGB or cisplatin IC20 combos (AID 1671455; in the data active = inhibition above about 83%;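 also: 0% = vehicle DMSO and 100% = high DMSO as cytotoxic control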); settings: HD-MB03 medulloblastoma cells, stronger effect = higher value
# [8] = UWB1.289 ovarian carcinoma cell growth inhibition, synergistic combos for chromothripsis tumors, BGB or cisplatin combos (AID 1671456); settings: UWB1.289 ovarian carcinoma cells, stronger effect = higher value;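 also: cells exposed to compound for four days; 0% = vehicle DMSO and 100% = killing by high DMSO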
# [9] = LFS_MB_2R medulloblastoma cell growth inhibition, synergistic combos for chromothripsis tumors, cisplatin combos (AID 1671457); settings: LFS_MB_2R medulloblastoma cells, stronger effect = higher value;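 also: cells exposed to compound for four days before readout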
# [10] = MDA-MB-436 breast carcinoma cell growth inhibition, synergistic combos for chromothripsis tumors, BGB or cisplatin combos (AID 1671458; call rule not given here;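 also: cells exposed for 96 hours; 0% = vehicle DMSO and 100% = killing by high DMSO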); settings: MDA-MB-436 breast carcinoma growth inhibition, drug combinations, stronger effect = higher value
# [11] = UWB1.289_BRCA1 ovarian cancer growth, cell-based, BGB or cisplatin combinations (AID 1671459); settings: UWB1.289 BRCA1 ovarian carcinoma, drug combinations, stronger effect = higher value
# [12] = human astrocyte viability loss, single and combined drugs, cytotoxicity control for chromothriptic childhood tumor combination screen, cell-based, BGB or cisplatin IC20 combos (AID 1671460); settings: Human astrocytes, drug combinations, stronger effect = higher value;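 also: cells exposed to compounds for 96 hours before viability readout; 0% = vehicle and 100% = killing control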
# [13] = growth inhibition of BT084 medulloblastoma cells, cell-based, ICGC_MB145, cisplatin and BGB IC40 combos (AID 1671461); settings: drug combinations, stronger effect = higher value;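 also: cells exposed to drugs for 96 hours; 0% = vehicle DMSO and 100% = high DMSO full killing control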
# [14] = growth inhibition of RCMB18 medulloblastoma cells, cell-based, cisplatin and BGB IC40 combos (AID 1671462); settings: stronger effect = higher value;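 also: cells exposed to compound for four days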
# [15] = growth inhibition of CRL1545 osteosarcoma cells, cell-based, cisplatin and BGB IC20 combos (AID 1671464); settings: stronger effect = higher value;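 also: cells exposed to compound for 96 hours before readout; 0% = vehicle DMSO and 100% = high DMSO killing control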
# [16] = at 0.5 µM, stronger effect = higher value
# [17] = measured here: combination with BGB IC20, at 0.005 µM
# [18] = measured here: combination with BGB IC40, at 0.005 µM
# [19] = measured here: combination with BGB IC40, at 0.05 µM
# [20] = measured here: combination with cisplatin, at 0.5 µM, stronger effect = higher value
# [21] = measured here: combination with cisplatin, at 5 µM, stronger effect = higher value
# [22] = measured here: with BGB IC20 combination, at 0.5 µM
# [23] = measured here: with cisplatin IC20 combination, at 0.5 µM
# [24] = measured here: 5 uM single agent, at 5 µM
# [25] = measured here: combination with cisplatin, at 0.5 µM
# [26] = measured here: combination with cisplatin, at 5 µM
# [27] = measured here: with BGB IC20, at 0.5 µM
# [28] = measured here: with BGB IC20, at 5 µM
# [29] = measured here: with cisplatin IC20, at 0.5 µM
# [30] = measured here: with cisplatin IC20, at 5 µM
# [31] = measured here: combination with BGB at IC20, at 0.5 µM
# [32] = measured here: combination with cisplatin at IC20, at 0.5 µM
# [33] = measured here: combo with BGB at IC20, at 0.5 µM
# [34] = measured here: combo with cisplatin at IC20, at 0.5 µM
# [35] = measured here: inhibition with BGB combination, at 0.05 µM
# [36] = measured here: inhibition with cisplatin combination, at 0.05 µM
# [37] = measured here: BGB combination, at 0.5 µM
# [38] = measured here: BGB combination, at 5 µM
# [39] = measured here: cisplatin combination, at 0.5 µM
# [40] = measured here: cisplatin combination, at 5 µM
# [41] = BGB combination, concentration series, at 5 µM
# [42] = cisplatin combination, concentration series, at 5 µM
# [43] = measured here: combo with BGB IC20, at 0.5 µM
# [44] = measured here: combo with cisplatin IC20, at 0.5 µM
# [45] = cisplatin combination, at 0.5 µM
# [46] = measured here: BGB IC40 combination 0.05 uM, at 0.05 µM
# [47] = measured here: BGB IC40 combination, at 0.05 µM
smiles,measurement,setting,value
C[C@@H]1COCCN1c1cc(C2(S(C)(=O)=O)CC2)nc(-c2cccc3[nH]ccc23)n1,inhibition,[1]; [16],-25.8% (inactive)
same,inhibition,[1]; [17],7.6%
same,inhibition,[1]; [18],5.5%
same,inhibition,[1]; [19],-17.8%
same,inhibition,[1]; [20],-15.1%
same,inhibition,[1]; [21],49.8%
same,inhibition,"[2]; BGB combo, at 5 µM",86.9%
same,inhibition,[2]; at 0.5 µM,36.8% (inactive)
same,inhibition,"[2]; cisplatin combo, at 5 µM",93.4%
same,inhibition,[2]; [22],34.2%
same,inhibition,[2]; [23],50.8%
same,inhibition,"[2]; single agent, at 5 µM",94%
same,inhibition,"[3]; BGB IC20 combo, at 0.005 µM",23.5%
same,inhibition,"[3]; BGB IC40 combo, at 0.005 µM",27.9%
same,inhibition,"[3]; BGB IC40 combo, at 0.05 µM",49.2%
same,inhibition,[3]; at 0.5 µM,-13.7% (inactive)
same,inhibition,"[3]; cisplatin combo, at 0.05 µM",47.4%
same,inhibition,"[3]; cisplatin combo, at 0.5 µM",1.99%
same,inhibition,"[3]; cisplatin combo, at 5 µM",-26.9%
same,inhibition,[3]; [24],12.7%
same,inhibition,[4]; at 0.5 µM,10% (inactive)
same,inhibition,[4]; [19],-3.56%
same,inhibition,[4]; [25],20.8%
same,inhibition,[4]; [26],56.7%
same,inhibition,[5]; at 0.5 µM,20.9% (inactive)
same,inhibition,[5]; [27],21%
same,inhibition,[5]; [28],63.3%
same,inhibition,[5]; [29],29.2%
same,inhibition,[5]; [30],91.9%
same,inhibition,"[5]; single agent, at 5 µM",73.8%
same,inhibition,[6]; at 0.5 µM,20.1% (inactive)
same,inhibition,[6]; [31],11.9%
same,inhibition,[6]; [32],19.4%
same,inhibition,[7]; at 0.5 µM,38% (inactive)
same,inhibition,[7]; [33],11.4%
same,inhibition,[7]; [34],91.1%
same,inhibition,[8]; at 0.5 µM,63.9% (inactive)
same,inhibition,[8]; [35],6.56%
same,inhibition,[8]; [36],-6.75%
same,inhibition,[9]; at 0.5 µM,13.6% (inactive)
same,inhibition,[9]; [25],20.6%
same,inhibition,[9]; [26],51.4%
same,inhibition,[10]; at 0.5 µM,22.5% (inactive)
same,inhibition,[10]; [37],8.94%
same,inhibition,[10]; [38],45.1%
same,inhibition,[10]; [39],30.1%
same,inhibition,[10]; [40],85.8%
same,inhibition,[11]; [41],93.1%
same,inhibition,[11]; at 0.5 µM,65.4% (inactive)
same,inhibition,[11]; [42],117%
same,inhibition,[12]; at 0.5 µM,23.1% (inactive)
same,inhibition,[12]; [43],14.4%
same,inhibition,[12]; [44],30.8%
same,inhibition,[13]; at 0.5 µM,17% (inactive)
same,inhibition,[13]; [45],14.1%
same,inhibition,"[13]; cisplatin combination, at 5 µM",58%
same,inhibition,[13]; [46],-18.4%
same,inhibition,"[13]; single agent, at 5 µM",44.6%
same,inhibition,[14]; at 0.5 µM,25.2% (inactive)
same,inhibition,"[14]; cisplatin combo, at 5 µM",34.6%
same,inhibition,[14]; [47],-0.169%
same,inhibition,[14]; [25],44.8%
same,inhibition,"[14]; single agent, at 5 µM",51.4%
same,inhibition,[15]; at 0.5 µM,76.6% (inactive)
same,inhibition,[15]; [22],71%
same,inhibition,[15]; [23],79.1%
same,inhibition,"[15]; single agent, at 0.05 µM",21.8%
same,inhibition,"[15]; single agent, at 5 µM",97.9%
O=C(CCCCCCC(=O)Nc1ccc(I)cc1)NO,inhibition,[1]; [16],14.6% (inactive)
same,inhibition,[1]; [17],-13.9%
same,inhibition,[1]; [18],-26.4%
same,inhibition,[1]; [19],-4.26%
same,inhibition,[1]; [20],55%
same,inhibition,[1]; [21],112%
same,inhibition,"[2]; BGB combo, at 5 µM",92.7%
same,inhibition,[2]; at 0.5 µM,2.25% (inactive)
same,inhibition,"[2]; cisplatin combo, at 5 µM",96.8%
same,inhibition,[2]; [22],2.67%
same,inhibition,[2]; [23],4.68%
same,inhibition,"[2]; single agent, at 5 µM",96.1%
same,inhibition,"[3]; BGB IC20 combo, at 0.005 µM",-14%
same,inhibition,"[3]; BGB IC40 combo, at 0.005 µM",-21.6%
same,inhibition,"[3]; BGB IC40 combo, at 0.05 µM",79.6%
same,inhibition,[3]; at 0.5 µM,-43% (inactive)
same,inhibition,"[3]; cisplatin combo, at 0.05 µM",78.8%
same,inhibition,"[3]; cisplatin combo, at 0.5 µM",-63.2%
same,inhibition,"[3]; cisplatin combo, at 5 µM",-38.3%
same,inhibition,[3]; [24],-6.51%
same,inhibition,[4]; at 0.5 µM,4.61% (inactive)
same,inhibition,[4]; [19],-30%
same,inhibition,[4]; [25],7%
same,inhibition,[4]; [26],97.8%
same,inhibition,[5]; at 0.5 µM,-14.1% (inactive)
same,inhibition,[5]; [27],-30.7%
same,inhibition,[5]; [28],58%
same,inhibition,[5]; [29],-7.38%
same,inhibition,[5]; [30],98.3%
same,inhibition,"[5]; single agent, at 5 µM",68.5%
same,inhibition,[6]; at 0.5 µM,-40.1% (inactive)
same,inhibition,[6]; [31],-46.1%
same,inhibition,[6]; [32],-23.5%
same,inhibition,[7]; at 0.5 µM,12.8% (inactive)
same,inhibition,[7]; [33],5.06%
same,inhibition,[7]; [34],20.3%
same,inhibition,[8]; at 0.5 µM,14.7% (inactive)
same,inhibition,[8]; [35],-32%
same,inhibition,[8]; [36],-13.2%
same,inhibition,[9]; at 0.5 µM,-12.8% (inactive)
same,inhibition,[9]; [25],3.62%
same,inhibition,[9]; [26],99%
same,inhibition,[10]; at 0.5 µM,-16.9% (inactive)
same,inhibition,[10]; [37],-27.7%
same,inhibition,[10]; [38],49.2%
same,inhibition,[10]; [39],-20.6%
same,inhibition,[10]; [40],53.6%
same,inhibition,[11]; [41],84.7%
same,inhibition,[11]; at 0.5 µM,7.03% (inactive)
same,inhibition,[11]; [42],105%
same,inhibition,[12]; at 0.5 µM,29.2% (inactive)
same,inhibition,[12]; [43],30.5%
same,inhibition,[12]; [44],21.3%
same,inhibition,[13]; at 0.5 µM,12.2% (inactive)
same,inhibition,[13]; [45],29.6%
same,inhibition,"[13]; cisplatin combination, at 5 µM",105%
same,inhibition,[13]; [46],-26.1%
same,inhibition,"[13]; single agent, at 5 µM",103%
same,inhibition,[14]; at 0.5 µM,20.3% (inactive)
same,inhibition,"[14]; cisplatin combo, at 5 µM",94.9%
same,inhibition,[14]; [47],-10.7%
same,inhibition,[14]; [25],54.3%
same,inhibition,"[14]; single agent, at 5 µM",85.9%
same,inhibition,[15]; at 0.5 µM,46.9% (inactive)
same,inhibition,[15]; [22],39.3%
same,inhibition,[15]; [23],50.7%
same,inhibition,"[15]; single agent, at 0.05 µM",-7.66%
same,inhibition,"[15]; single agent, at 5 µM",95.3%

# From PubChem BioAssay
